According to the supplement of paper PMC6411743:
± gives the standard deviation of the averaged measurements. Targets with the largest changes are over-represented here; the source holds about 6,200 in all.

Compound: Nc1ncnc2c1ncn2[C@@H]1O[C@H](COP(=O)(O)OP(=O)(O)NP(=O)(O)O)[C@@H](O)[C@H]1O [adenylyl imidodiphosphate]
Assay: NP40-soluble protein abundance relative to vehicle (solubility fold change) (ratio); higher = more soluble protein in presence of AMP-PNP
Method in brief: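 Eight concentrations, 0.1 to 10 mM, were tested on Jurkat crude lysate for 10 min at room temperature and then 3 min at 37 °C, in three independent experiments. The lysate was solubilised with 0.8% NP40 and benzonase, ultracentrifuged, and the supernatant TMT-labelled for LC-MS/MS. Each value is the fold change against the detergent-processed vehicle in its own replicate, from vsn-normalised intensities.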

Sequence of UniProt P18065 (P18065 whole entry): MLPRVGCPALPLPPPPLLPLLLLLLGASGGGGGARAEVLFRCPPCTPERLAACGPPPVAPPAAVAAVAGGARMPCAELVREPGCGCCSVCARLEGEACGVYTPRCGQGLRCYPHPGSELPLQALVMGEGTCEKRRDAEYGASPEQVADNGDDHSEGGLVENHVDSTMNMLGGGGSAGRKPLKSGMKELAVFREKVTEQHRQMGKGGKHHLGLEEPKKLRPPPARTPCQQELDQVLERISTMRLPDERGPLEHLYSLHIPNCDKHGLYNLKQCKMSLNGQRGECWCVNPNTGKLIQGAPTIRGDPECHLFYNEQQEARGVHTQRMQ
Sequence of UniProt O95363 (O95363 whole entry): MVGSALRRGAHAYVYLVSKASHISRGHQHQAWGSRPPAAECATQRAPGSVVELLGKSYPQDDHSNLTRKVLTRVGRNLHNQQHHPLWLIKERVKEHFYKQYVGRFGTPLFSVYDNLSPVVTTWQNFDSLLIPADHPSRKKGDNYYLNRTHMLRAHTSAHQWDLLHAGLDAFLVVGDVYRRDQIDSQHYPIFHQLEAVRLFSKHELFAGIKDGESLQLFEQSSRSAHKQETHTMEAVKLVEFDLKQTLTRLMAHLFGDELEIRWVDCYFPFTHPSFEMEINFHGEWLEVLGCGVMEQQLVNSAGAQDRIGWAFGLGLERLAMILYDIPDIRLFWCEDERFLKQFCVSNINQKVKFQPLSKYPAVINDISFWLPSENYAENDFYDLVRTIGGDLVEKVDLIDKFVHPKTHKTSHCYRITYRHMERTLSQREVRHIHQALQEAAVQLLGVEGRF
Sequence of UniProt P51659 (P51659 whole entry): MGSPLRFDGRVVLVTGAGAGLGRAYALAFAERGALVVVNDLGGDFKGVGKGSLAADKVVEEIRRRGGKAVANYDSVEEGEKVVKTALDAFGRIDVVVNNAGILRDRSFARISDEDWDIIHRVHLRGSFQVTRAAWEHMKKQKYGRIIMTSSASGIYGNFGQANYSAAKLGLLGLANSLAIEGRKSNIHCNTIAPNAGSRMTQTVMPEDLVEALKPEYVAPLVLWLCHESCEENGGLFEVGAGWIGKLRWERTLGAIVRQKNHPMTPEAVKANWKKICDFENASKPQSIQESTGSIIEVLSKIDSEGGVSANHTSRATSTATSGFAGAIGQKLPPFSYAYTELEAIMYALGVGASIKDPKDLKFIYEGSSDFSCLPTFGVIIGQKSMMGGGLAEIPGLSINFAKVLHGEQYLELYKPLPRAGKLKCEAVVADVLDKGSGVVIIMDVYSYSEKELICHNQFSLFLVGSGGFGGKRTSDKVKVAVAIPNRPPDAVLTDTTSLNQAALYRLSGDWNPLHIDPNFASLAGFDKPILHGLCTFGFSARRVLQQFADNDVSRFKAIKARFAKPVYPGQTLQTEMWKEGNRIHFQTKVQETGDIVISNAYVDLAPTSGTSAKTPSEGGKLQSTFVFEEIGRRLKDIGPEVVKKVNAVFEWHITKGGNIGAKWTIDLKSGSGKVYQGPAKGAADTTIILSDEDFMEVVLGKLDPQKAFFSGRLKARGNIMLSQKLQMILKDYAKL
Sequence of UniProt P14854 (P14854 whole entry): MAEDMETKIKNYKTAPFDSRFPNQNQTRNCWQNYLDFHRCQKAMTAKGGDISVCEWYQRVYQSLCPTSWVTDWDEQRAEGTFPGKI
Sequence of UniProt P20248 (P20248 whole entry): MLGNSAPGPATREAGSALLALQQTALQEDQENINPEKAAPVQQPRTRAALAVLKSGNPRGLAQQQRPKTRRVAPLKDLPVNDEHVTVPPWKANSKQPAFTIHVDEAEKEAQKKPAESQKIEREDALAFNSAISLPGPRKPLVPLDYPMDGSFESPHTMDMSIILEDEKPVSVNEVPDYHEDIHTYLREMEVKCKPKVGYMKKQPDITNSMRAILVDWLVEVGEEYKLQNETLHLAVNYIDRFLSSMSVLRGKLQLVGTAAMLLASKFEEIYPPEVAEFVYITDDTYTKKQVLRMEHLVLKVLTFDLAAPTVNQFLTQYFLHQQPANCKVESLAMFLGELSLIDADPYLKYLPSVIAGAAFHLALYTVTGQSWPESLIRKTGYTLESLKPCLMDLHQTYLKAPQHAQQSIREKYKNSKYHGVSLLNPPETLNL
Sequence of UniProt P55060 (P55060 whole entry): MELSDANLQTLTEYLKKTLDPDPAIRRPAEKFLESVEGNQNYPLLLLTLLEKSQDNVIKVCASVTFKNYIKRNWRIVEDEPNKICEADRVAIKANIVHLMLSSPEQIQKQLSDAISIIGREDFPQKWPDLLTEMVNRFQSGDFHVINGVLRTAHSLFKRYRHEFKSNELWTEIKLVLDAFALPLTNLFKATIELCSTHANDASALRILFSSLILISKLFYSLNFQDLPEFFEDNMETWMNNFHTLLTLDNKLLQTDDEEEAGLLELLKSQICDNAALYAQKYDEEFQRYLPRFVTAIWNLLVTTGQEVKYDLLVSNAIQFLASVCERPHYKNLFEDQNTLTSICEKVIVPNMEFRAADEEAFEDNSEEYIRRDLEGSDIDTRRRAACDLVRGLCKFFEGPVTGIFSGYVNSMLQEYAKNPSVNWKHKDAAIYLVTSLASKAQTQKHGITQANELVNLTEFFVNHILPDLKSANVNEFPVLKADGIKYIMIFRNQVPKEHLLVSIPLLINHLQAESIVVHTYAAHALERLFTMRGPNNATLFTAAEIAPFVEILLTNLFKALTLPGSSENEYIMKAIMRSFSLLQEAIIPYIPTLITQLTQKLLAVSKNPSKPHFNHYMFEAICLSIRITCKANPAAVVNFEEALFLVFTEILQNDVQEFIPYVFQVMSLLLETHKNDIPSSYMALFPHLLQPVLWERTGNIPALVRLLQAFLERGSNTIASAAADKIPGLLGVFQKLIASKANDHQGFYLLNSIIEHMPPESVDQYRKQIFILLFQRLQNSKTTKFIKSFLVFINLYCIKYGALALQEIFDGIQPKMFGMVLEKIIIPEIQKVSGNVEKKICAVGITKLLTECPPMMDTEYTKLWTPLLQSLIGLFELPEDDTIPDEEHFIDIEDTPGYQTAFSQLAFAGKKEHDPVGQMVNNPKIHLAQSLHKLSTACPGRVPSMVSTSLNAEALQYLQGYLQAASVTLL
Sequence of UniProt P43686 (P43686 whole entry): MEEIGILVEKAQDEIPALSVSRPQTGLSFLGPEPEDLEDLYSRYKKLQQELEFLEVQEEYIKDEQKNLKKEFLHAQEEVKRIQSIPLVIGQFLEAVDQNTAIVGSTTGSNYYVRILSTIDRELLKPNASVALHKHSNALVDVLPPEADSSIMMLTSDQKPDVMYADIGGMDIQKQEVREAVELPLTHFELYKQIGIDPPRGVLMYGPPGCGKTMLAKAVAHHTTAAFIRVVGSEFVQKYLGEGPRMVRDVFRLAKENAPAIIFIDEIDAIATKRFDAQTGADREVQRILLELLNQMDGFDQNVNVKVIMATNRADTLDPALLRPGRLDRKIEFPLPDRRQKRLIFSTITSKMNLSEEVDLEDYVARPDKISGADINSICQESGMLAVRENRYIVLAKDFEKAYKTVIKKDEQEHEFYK
Sequence of UniProt P05114 (P05114 whole entry): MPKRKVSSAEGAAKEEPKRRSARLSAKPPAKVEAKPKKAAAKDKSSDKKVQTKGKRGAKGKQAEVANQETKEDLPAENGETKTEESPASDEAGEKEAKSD
Sequence of UniProt P50583 (P50583 whole entry): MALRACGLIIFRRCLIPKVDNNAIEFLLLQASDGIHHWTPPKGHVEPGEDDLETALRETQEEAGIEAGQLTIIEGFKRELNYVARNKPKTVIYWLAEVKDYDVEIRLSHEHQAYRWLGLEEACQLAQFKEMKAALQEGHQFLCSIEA
Sequence of UniProt O95630 (O95630 whole entry): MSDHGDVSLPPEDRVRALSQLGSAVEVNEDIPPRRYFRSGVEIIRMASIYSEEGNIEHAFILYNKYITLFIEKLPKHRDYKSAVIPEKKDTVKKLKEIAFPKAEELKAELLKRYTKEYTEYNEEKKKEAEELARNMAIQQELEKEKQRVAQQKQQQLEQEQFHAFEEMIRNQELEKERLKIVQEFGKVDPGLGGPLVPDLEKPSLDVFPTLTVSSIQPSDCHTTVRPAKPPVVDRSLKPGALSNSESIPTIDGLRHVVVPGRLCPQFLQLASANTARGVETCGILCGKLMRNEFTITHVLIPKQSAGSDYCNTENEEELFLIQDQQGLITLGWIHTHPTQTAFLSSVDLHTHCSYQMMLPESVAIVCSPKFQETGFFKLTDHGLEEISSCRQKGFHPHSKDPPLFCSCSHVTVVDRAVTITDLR
Sequence of UniProt Q13105 (Q13105 whole entry): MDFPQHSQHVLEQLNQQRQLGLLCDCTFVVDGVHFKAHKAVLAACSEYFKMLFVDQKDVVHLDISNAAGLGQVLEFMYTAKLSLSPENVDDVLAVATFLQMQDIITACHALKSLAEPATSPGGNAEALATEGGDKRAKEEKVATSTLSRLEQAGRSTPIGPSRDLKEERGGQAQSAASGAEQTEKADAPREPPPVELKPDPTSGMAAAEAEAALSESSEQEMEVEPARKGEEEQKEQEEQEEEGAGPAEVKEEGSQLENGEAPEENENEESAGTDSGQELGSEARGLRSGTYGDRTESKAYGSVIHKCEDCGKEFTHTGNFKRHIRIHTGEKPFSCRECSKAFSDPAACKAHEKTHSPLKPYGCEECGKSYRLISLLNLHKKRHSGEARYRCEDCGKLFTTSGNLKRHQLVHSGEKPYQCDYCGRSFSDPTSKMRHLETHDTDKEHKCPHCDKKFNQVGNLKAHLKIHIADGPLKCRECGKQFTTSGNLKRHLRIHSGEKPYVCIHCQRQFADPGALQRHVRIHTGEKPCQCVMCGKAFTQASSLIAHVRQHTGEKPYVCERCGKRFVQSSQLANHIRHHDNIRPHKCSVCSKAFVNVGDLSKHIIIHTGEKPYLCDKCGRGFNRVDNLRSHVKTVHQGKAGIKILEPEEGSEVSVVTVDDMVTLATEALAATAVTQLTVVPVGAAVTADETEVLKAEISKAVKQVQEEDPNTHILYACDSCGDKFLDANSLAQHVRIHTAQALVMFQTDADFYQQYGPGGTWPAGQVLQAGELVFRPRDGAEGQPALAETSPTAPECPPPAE

Target	NP40-soluble protein abundance (concentration: 1mM)	NP40-soluble protein abundance (concentration: 2mM)	NP40-soluble protein abundance (concentration: 4mM)	NP40-soluble protein abundance (concentration: 6mM)	NP40-soluble protein abundance (concentration: 8mM)	NP40-soluble protein abundance (concentration: 10mM)
NAA20 (UniProt P61599)	0.999 ± 0.039	0.9558 ± 0.0052	0.991 ± 0.022	0.973 ± 0.01	1.026 ± 0.0096	0.9551 ± 0.001
UniProt Q13105|Q13105-2|Q13105-3	1.01 ± 0.06	1.011 ± 0.0042	1.03 ± 0.028	1.04 ± 0.057	1.04 ± 0.051	1.07 ± 0.072
STAMBP (UniProt O95630)	1.02 ± 0.02	0.993 ± 0.012	0.995 ± 0.03	0.984 ± 0.018	0.964 ± 0.033	0.948 ± 0.06
WDHD1 (UniProt O75717)	1.01 ± 0.021	0.996 ± 0.012	0.99 ± 0.015	0.963 ± 0.036	0.953 ± 0.016	0.937 ± 0.014
FBL (UniProt P22087)	1.02 ± 0.046	1.027 ± 0.003	1.1 ± 0.051	1.22 ± 0.092	1.37 ± 0.12	1.48 ± 0.25
FARS2 (UniProt O95363)	0.9733 ± 0.0048	0.856 ± 0.13	0.943 ± 0.01	0.9111 ± 0.0032	0.919 ± 0.033	0.876 ± 0.029
HSPA14 (UniProt Q0VDF9)	1.01 ± 0.046	0.998 ± 0.032	1.01 ± 0.034	1.012 ± 0.0091	1.03 ± 0.059	1.02 ± 0.049
HMGN1 (UniProt P05114)	1.23 ± 0.1	1.36 ± 0.18	1.28 ± 0.074	1.57 ± 0.15	1.54 ± 0.16	1.89 ± 0.36
UniProt P49005|F8W8R3	0.977 ± 0.021	0.947 ± 0.059	0.973 ± 0.027	0.929 ± 0.011	0.9339 ± 0.0057	0.925 ± 0.037
UniProt P18859|P18859-2|A8MUH2	0.948 ± 0.053	0.899 ± 0.032	0.867 ± 0.062	0.834 ± 0.05	0.825 ± 0.063	0.857 ± 0.026
CCNA2 (UniProt P20248)	1.03 ± 0.042	1.07 ± 0.057	1.01 ± 0.033	1.01 ± 0.028	0.975 ± 0.014	1.04 ± 0.071
UniProt P55060|P55060-3	1 ± 0.012	1.02 ± 0.11	0.987 ± 0.032	1.01 ± 0.04	0.985 ± 0.027	1.02 ± 0.04
NUDT2 (UniProt P50583)	0.9311 ± 0.0079	0.909 ± 0.027	1.56 ± 0.26	1.22 ± 0.17	1.49 ± 0.23	1.14 ± 0.14
HSD17B4 (UniProt P51659)	1.01 ± 0.034	0.967 ± 0.026	1.04 ± 0.041	1.09 ± 0.058	1.12 ± 0.033	1.1 ± 0.034
LDHB (UniProt P07195)	1.01 ± 0.019	0.92 ± 0.025	0.947 ± 0.02	0.973 ± 0.036	0.969 ± 0.024	0.943 ± 0.013
UniProt Q02880|Q02880-2	1.56 ± 0.036	1.63 ± 0.041	1.77 ± 0.12	1.88 ± 0.19	1.95 ± 0.18	2.01 ± 0.25
PSMC4 (UniProt P43686)	0.906 ± 0.041	0.921 ± 0.06	0.885 ± 0.08	0.871 ± 0.079	0.866 ± 0.082	0.859 ± 0.1
IGFBP2 (UniProt P18065)	1.03 ± 0.034	1.03 ± 0.058	1.01 ± 0.067	0.966 ± 0.0077	0.991 ± 0.021	0.957 ± 0.014
TXLNA (UniProt P40222)	1.04 ± 0.059	1.17 ± 0.13	1.08 ± 0.14	1.21 ± 0.15	1.35 ± 0.046	1.2 ± 0.2
COX6B1 (UniProt P14854)	0.864 ± 0.041	0.926 ± 0.032	0.916 ± 0.063	0.86 ± 0.055	0.821 ± 0.016	0.839 ± 0.019
UniProt P43155|P43155-2|P43155-3	0.974 ± 0.057	0.965 ± 0.011	1 ± 0.032	1.01 ± 0.086	1.01 ± 0.061	1.01 ± 0.077
